Assay results reported in PubChem BioAssay (NCI).
This is part of a sample that, as a whole, favours compounds with a hit. Of some 83,000 tested, about 20% had one in any assay.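 48-hour exposure, single concentration, 96-well plates; percent growth endpoint where 0 means no net growth. Active: below 10.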 A number with no mark means an inactive call. Activity calls are given as the source filed them.

Legend:
Assay in all cases: NCI-60 one-dose screen, 48 h (100 = growth as untreated, 0 = no growth, -100 = all killed)
Details in all cases: 10 µM
BT-549 breast = tested on: BT-549 breast
MDA-MB-435 melanoma = tested on: MDA-MB-435 melanoma
SW-620 colon = tested on: SW-620 colon
MCF7 breast = tested on: MCF7 breast
HCT-116 colon = tested on: HCT-116 colon
KM12 colon = tested on: KM12 colon
HCC-2998 colon = tested on: HCC-2998 colon

Structure (SMILES)	growth (BT-549 breast)	growth (MDA-MB-435 melanoma)	growth (SW-620 colon)	growth (MCF7 breast)	growth (HCT-116 colon)	growth (KM12 colon)	growth (HCC-2998 colon)
COc1cc(C(=O)/C=C/c2cc(-c3cc(OC)c(OC)c(OC)c3)n[nH]2)cc(OC)c1OC	-79% (active)	-51.8% (active)	-71.8% (active)	3.65% (active)	-93.6% (active)	-77.7% (active)	–
CC12O[C@H](C[C@@H](OC(=O)c3ccccc3)[C@H]1O)n1c3ccccc3c3c4c(c5c6ccccc6n2c5c31)C(=O)NC4=O	84.8%	60.2%	60.2%	69.3%	70.1%	19.3%	87.2%
O=C(C[n+]1ccccc1)c1ccc2ccccc2c1	100%	102%	–	98.1%	91.2%	93.1%	–
COc1ccc2c(c1)N(CCO)C1=C(C(=O)OC1)C2c1cc(OC)c(OC)c(OC)c1 (configuration not stated)	20.5%	-48.2% (active)	19.4%	19.3%	4.03% (active)	-43% (active)	–
O=C(CC(c1ccccc1)N1CCOCC1)c1ccccc1 (configuration not stated)	89.8%	89.7%	–	32.2%	34.5%	23%	–
O=C1OCC2=C1C(c1cccc(Cl)c1)c1cc3c(cc1N2CCO)CCC3 (configuration not stated)	8.33% (active)	-49.5% (active)	16%	14.1%	2.02% (active)	-47.4% (active)	–
CCC1(C(C)C)NC(=O)NC1=O (configuration not stated)	104%	106%	–	103%	101%	104%	–
COc1cc(-c2cc(/C=C3\C(=O)Nc4ccccc43)[nH]n2)cc(OC)c1OC	34.7%	38.7%	60.2%	–	47.3%	10.3%	87.4%
O=C(CNC(=O)OCc1ccccc1)NCC(=O)Oc1ccc([N+](=O)[O-])cc1	101%	98.4%	95.9%	95.8%	93.7%	102%	–
O=C1OCC2=C1C(c1cccc(Cl)c1)c1cc3c(cc1N2CCO)OCCO3 (configuration not stated)	32.4%	-42.1% (active)	18.7%	18%	6.21% (active)	-32.8% (active)	–
COc1cc(/C(=C2/O[C@@H]([C@H]3COC(C)(C)O3)[C@H]3OC(C)(C)O[C@@H]23)c2ccc3ccccc3c2)cc(OC)c1OC	22.2%	26.2%	–	22.8%	-56.4% (active)	33.4%	–
CC(=O)n1c(-c2ccc(Cl)c(Cl)c2)cn(-c2ccc(Cl)cc2)c1=O	0.373% (active)	32%	38.7%	21.9%	17.8%	49.8%	21.6%
COC(=O)c1ccc(=O)oc1	104%	106%	–	100%	97.7%	104%	–
CCc1ccc2c(c1)N(CCO)C1=C(C(=O)OC1)C2c1ccccc1 (configuration not stated)	87.7%	21.6%	97.2%	92.2%	89.3%	76.1%	–
COc1ccc2c(c1)N(CCO)C1=C(C(=O)OC1)C2c1ccccc1 (configuration not stated)	47.2%	-62.9% (active)	13.9%	25.4%	25.9%	17.4%	–
CCc1ccc2c(c1)N(CCO)C1=C(C(=O)OC1)C2c1cc(OC)c(OC)c(OC)c1 (configuration not stated)	19.8%	-69.9% (active)	23%	19.4%	7.59% (active)	-29.6% (active)	–
O=C(CC(NC(=O)OCc1ccccc1)C(=O)OCc1ccccc1)OCc1ccccc1 (configuration not stated)	112%	102%	91.6%	102%	97.4%	108%	–
COc1ccc(-c2nc3ncccn3c2-c2nnc(-c3ccc(F)cc3)o2)cc1	99.7%	107%	105%	92.7%	99.3%	104%	104%
COc1cc2c(cc1OC)N(CCO)C1=C(C(=O)OC1)C2c1ccc(Cl)c(Cl)c1 (configuration not stated)	89.4%	101%	102%	95.8%	97.7%	102%	–
COc1ccc(/C(=C2\O[C@@H]([C@H]3COC(C)(C)O3)[C@H]3OC(C)(C)O[C@@H]23)c2cc(OC)c(OC)c(OC)c2)cc1O	57.7%	-44.7% (active)	15.4%	–	54%	26.7%	102%
COc1cccc(C2C3=C(COC3=O)N(CCO)c3cc(OC)ccc32)c1 (configuration not stated)	16.9%	-44.7% (active)	21%	23%	10.6%	-5.83% (active)	–
CSCCCNC(=O)c1ccc2c(c1)/C(=C/c1[nH]c(C)cc1C)C(=O)N2	9.33% (active)	13.4%	28.9%	–	3.75% (active)	17.1%	30.3%
C(CCCC1=NCCO1)CCCC1=NCCO1	103%	109%	99.4%	102%	112%	103%	–

Structure (SMILES)	growth (BT-549 breast)	growth (MDA-MB-435 melanoma)	growth (SW-620 colon)	growth (MCF7 breast)	growth (HCT-116 colon)	growth (KM12 colon)	growth (HCC-2998 colon)
O=C(NN1C(=O)CSC1c1ccc(Cl)cc1)c1cccnc1 (configuration not stated)	102%	87.3%	–	111%	86.9%	94.2%	–
COc1ccc(-c2ccc3cc(C(=O)Nc4ccc(O)c(C(=O)/C=C/c5cc(OC)c(OC)c(OC)c5)c4)ccc3c2)cc1	102%	93.4%	94.2%	87.3%	79.2%	104%	–
COc1ccccc1CNCCN1C(=O)c2ccc3c4c(ccc(c24)C1=O)C(=O)N(CCNCc1ccccc1OC)C3=O	-94% (active)	-80.2% (active)	–	-69.2% (active)	-92.6% (active)	-96.6% (active)	–
COc1ccc2c(c1)sc1nc(-c3ccccc3)c(-c3cccnc3)n12	85.1%	99.4%	97.5%	102%	78.5%	106%	–
C[N+](C)(C)c1ncnc2nc[nH]c12	–	95.3%	120%	90.8%	97.3%	110%	-10.1% (active)
CCCCCCCCCCCCCCCCN(C(C)c1ccccc1)S(=O)(=O)c1ccc(OC)c(N)c1 (configuration not stated)	–	108%	99.7%	95.9%	101%	100%	97.6%
Cc1cc(Cc2cc(C)c(O)c(C)c2)cc(C)c1O	–	-29% (active)	21.6%	22.8%	30.6%	39.4%	74.4%
O=C1/C(=C\c2cn(C(=O)c3ccc(Cl)cc3)c3ccccc23)c2ccccc2N1C(=O)c1ccc(Cl)cc1	–	97.6%	93.1%	71.1%	65.1%	24.3%	–
CCN1CCC(CCOC)(CN2c3ccccc3Sc3ccc(Cl)cc32)C1 (configuration not stated)	–	10.9%	54%	22.9%	28.8%	29.8%	40.5%
CS(=O)(=O)Nc1ccc(Nc2c3ccccc3nc3cc(N)ccc23)cc1	–	53.6%	39.8%	6.57% (active)	28%	5.56% (active)	35.2%
CNc1ccc(CSc2ccc(C)cc2)cc1	–	85.2%	93.7%	77%	93.6%	62.4%	94%
Cc1cs/c(=N\NC(=O)c2cc(-c3cc4ccccc4o3)nn2-c2ccccc2)n1-c1ccccc1	–	102%	93.4%	73.4%	83%	98.6%	–
CCN(CCCCCCN1CC(=O)N(CCCCCCN(CC)Cc2ccccc2OC)CC1=O)Cc1ccccc1OC	87.8%	85.9%	–	83.6%	37.6%	65.5%	–
Clc1nc(Cl)c2c(ncn2C/C=C\Cn2cnc3c(Cl)nc(Cl)nc32)n1	–	-44.9% (active)	-92.2% (active)	-1.6% (active)	-15.4% (active)	-94.5% (active)	–
COc1cc(C(=C2O[C@@H]([C@H]3COC(C)(C)O3)[C@H]3OC(C)(C)O[C@@H]23)c2cc(OC)c(OC)c(OC)c2)cc(OC)c1OC	111%	113%	–	103%	96.4%	107%	–
CC/C(C)=C(\C)C(=O)O	–	99.1%	105%	98.6%	109%	103%	108%
O=C(Nc1ccncc1)C(=O)c1cn(S(=O)(=O)c2cc(Cl)cc(Cl)c2)c2ccccc12	–	8.83% (active)	64.9%	43.9%	51.4%	55.3%	65.7%
N#Cc1cc(-c2cc3ccccc3o2)oc1N	–	5.63% (active)	12%	22.9%	8.05% (active)	0.443% (active)	–
COc1cc(CNc2ccccc2C(=O)N2CCN(C(=O)c3cc(-c4cc(OC)c(OC)c(OC)c4)n4nc(-c5ccccc5)cc4n3)CC2)cc(OC)c1OC	–	-47.6% (active)	26.3%	6.61% (active)	21.6%	17.8%	40.3%
COc1cc2c(cc1OCCCCCCN1CCN(CC(=O)Nc3ccc(Cl)cc3C(=O)c3ccccc3Cl)CC1)N=CC1CCCN1C2=O (configuration not stated)	–	-81.2% (active)	-83.6% (active)	-7.24% (active)	-42.3% (active)	-75.9% (active)	–
COc1ccc(/C(=C2/O[C@@H]([C@H]3COC(C)(C)O3)[C@H]3OC(C)(C)O[C@@H]23)c2cc(OC)c(OC)c(OC)c2)cc1O	67.5%	-10.2% (active)	–	60.9%	78.1%	5.71% (active)	–
CCOC(=O)CNC(=O)CCCCSc1ncnc2nc[nH]c12	–	110%	107%	91.9%	101%	108%	-18% (active)
COc1cc(C)ccc1C(=O)c1ccc(C)cc1OC	–	-69.8% (active)	10.1%	21.1%	24.8%	22.1%	40%

Structure (SMILES)	growth (BT-549 breast)	growth (MDA-MB-435 melanoma)	growth (SW-620 colon)	growth (MCF7 breast)	growth (HCT-116 colon)	growth (KM12 colon)	growth (HCC-2998 colon)
CCCCCCCC(C)NCCO (configuration not stated)	–	97.6%	106%	97.9%	111%	102%	105%
O=C(Nc1ccncc1)C(=O)c1cn(S(=O)(=O)c2cccc3ccccc23)c2ccccc12	–	-7.64% (active)	71.4%	52.3%	45.8%	55%	64.8%
Cc1cc(C)c(CCc2cc(C)c(C)cc2C)cc1C	–	98%	105%	105%	106%	106%	101%
CCN(CCCCCCCCCCN1CC(=O)N(CCCCCCCCCCN(CC)Cc2ccccc2OC)CC1=O)Cc1ccccc1OC	-50.7% (active)	-72% (active)	–	-89.2% (active)	-95.2% (active)	-76.2% (active)	–
COc1ccc2c(c1)sc1nc(-c3ccccc3)c(-c3ccsc3)n12	–	-39.6% (active)	19.4%	13.5%	30.8%	19.4%	11.6%
O=C(Cc1csc2nc(-c3ccc(Cl)cc3)cn12)N/N=C/c1ccccc1O	62.6%	67.4%	–	42.5%	36.6%	36.5%	–
CC[C@H]1CCC/C=C/[C@@H]2C[C@H](O)C[C@H]2[C@H](O)/C=C/C(=O)O1	–	5.71% (active)	-69% (active)	-73% (active)	-67.8% (active)	-70.5% (active)	-65.8% (active)
COc1ccc2c(c1)[n+]([O-])c(C#N)c(NC(=O)c1ccco1)[n+]2[O-]	–	104%	108%	90.8%	99.9%	105%	–
COc1cc2c(cc1OCCCN1CCN(c3ncnc4ccccc34)CC1)N=CC1CCCN1C2=O (configuration not stated)	–	-67.8% (active)	-24% (active)	-17.4% (active)	11.7%	-24.8% (active)	–
Nc1ccn(C2CC(O)C(CO)O2)c(=O)n1 (configuration not stated)	–	107%	113%	103%	109%	110%	2.98% (active)
CCCCCCCCCCCC[n+]1ccc(C(N)=O)cc1	–	33.6%	23.6%	40.2%	25.6%	-47% (active)	25.8%
COc1cc(/C=N/NC(=O)c2ccccc2Nc2cccc(C(F)(F)F)c2)cc(OC)c1OC	–	-34% (active)	3.91% (active)	5.18% (active)	158%	16.6%	28.2%
O=[N+]([O-])c1cccc(-c2ncc(-c3ccc(Cl)cc3Cl)[nH]2)c1	–	76.5%	-88% (active)	-8.38% (active)	13.5%	15.7%	58.1%
O=C(Nc1ccc(Cl)c(Cl)c1)Nc1c(Oc2ccc(Cl)c(Cl)c2)ccc(Cl)c1S(=O)(=O)O	–	-31.4% (active)	23.6%	24.6%	23.5%	33.2%	25.2%
COc1cc([C@@H]2c3cc4c(cc3C(Br)[C@H]3COC(=O)[C@H]23)OCO4)cc(OC)c1OC (some centres not stated)	-12.7% (active)	-42% (active)	–	-10.4% (active)	-34.7% (active)	-81.3% (active)	–
COc1ccc(/C=C/C(=O)Nc2ccc(-c3nc4ccc(OC)cc4s3)cc2)cc1	–	102%	114%	85.3%	105%	111%	110%
O=[N+]([O-])c1cccc(N=Cc2ccc3c(c2)OCO3)c1	–	102%	108%	103%	106%	112%	98.3%
CN(C)CCNC(=O)c1cccn2c(=O)c3cc4ccccc4cc3nc12	–	-68.6% (active)	-11.9% (active)	4.71% (active)	-41% (active)	-10.2% (active)	–
COc1cc2nc(Nc3cccc(C(=O)O)c3)nc(N)c2cc1OC	–	107%	96.3%	97.8%	-100% (active)	108%	135%
CC1(O)CCC2CC3OC3(C)CCC3OC3(C)CCC1C2(C)C (configuration not stated)	–	107%	99.6%	103%	100%	111%	–
Fc1ccc2nc(-c3nc(-c4ccccc4)n4ccccc34)[nH]c2c1	–	-19.4% (active)	26.5%	-12.6% (active)	-31.2% (active)	–	29.2%
